Hit rate of the full screen: of about 5,500 compounds, about 2,000 (36%) were called active. About 18% were inconclusive and are not listed. Cut-off read from the data, not from the text of the source: active = normalized growth mostly below about 0.91 (no sharp cut-off); inconclusive = no clear call, values can overlap the other calls; inactive = mostly above about 0.92. Some of the results follow.
Experiment: chemical genetic growth profiling, strain panel (AID 1159580);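 note: tested at 20 µM; growth read once vehicle control cultures reached saturation at 30 °C; 1 = growth at the plate median or of vehicle wells; lower values mean less growth of the strain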
Conditions: growth OD
[1] = S. cerevisiae deletion strains, locus YDL101C, strain DUN1, active compounds read low
[2] = S. cerevisiae deletion strains, locus YHR030C, strain SLT2, active compounds read low
[3] = S. cerevisiae deletion strains, locus YAR019C, strain CDC15, active compounds read low
[4] = S. cerevisiae deletion strains, locus YBL105C, strain PKC1, active compounds read low
[5] = S. cerevisiae deletion strains, locus YBR135W, strain CKS1, active compounds read low
[6] = S. cerevisiae deletion strains, locus YBR136W, strain MEC1, active compounds read low
[7] = S. cerevisiae deletion strains, locus YBR160W, strain CDC28, active compounds read low
[8] = S. cerevisiae deletion strains, locus YDL017W, strain CDC7, active compounds read low
[9] = S. cerevisiae deletion strains, locus YDL108W, strain KIN28, active compounds read low
[10] = S. cerevisiae deletion strains, locus YDL132W, strain cdc53, active compounds read low
[11] = S. cerevisiae deletion strains, locus YDL214C, strain PRR2, active compounds read low
[12] = S. cerevisiae deletion strains, locus YDR052C, strain DBF4, active compounds read low
[13] = S. cerevisiae deletion strains, locus YDR226W, strain ADK1, active compounds read low
[14] = S. cerevisiae deletion strains, locus YDR477W, strain SNF1, active compounds read low
[15] = S. cerevisiae deletion strains, locus YER123W, strain YCK3, active compounds read low
[16] = S. cerevisiae deletion strains, locus YER133W, strain GLC7, active compounds read low
[17] = S. cerevisiae deletion strains, locus YFL009W, strain cdc4, active compounds read low
[18] = S. cerevisiae deletion strains, locus YFL029C, strain CAK1, active compounds read low
[19] = S. cerevisiae deletion strains, locus YFR003C, strain YPI1, active compounds read low
[20] = S. cerevisiae deletion strains, locus YFR019W, strain FAB1, active compounds read low
[21] = S. cerevisiae deletion strains, locus YFR028C, strain CDC14, active compounds read low
[22] = S. cerevisiae deletion strains, locus YGR040W, strain KSS1, active compounds read low
[23] = S. cerevisiae deletion strains, locus YGR052W, strain FMP48, active compounds read low
[24] = S. cerevisiae deletion strains, locus YGR092W, strain DBF2, active compounds read low
[25] = S. cerevisiae deletion strains, locus YHR079C, strain IRE1, active compounds read low
[26] = S. cerevisiae deletion strains, locus YHR082C, strain KSP1, active compounds read low
[27] = S. cerevisiae deletion strains, locus YHR205W, strain SCH9, active compounds read low
[28] = S. cerevisiae deletion strains, locus YJL095W, strain BCK1, active compounds read low
[29] = S. cerevisiae deletion strains, locus YJL128C, strain PBS2, active compounds read low
[30] = S. cerevisiae deletion strains, locus YJL157C, strain FAR1, active compounds read low
[31] = S. cerevisiae deletion strains, locus YJR016C, strain ILV3, active compounds read low
[32] = S. cerevisiae deletion strains, locus YJR066W, strain TOR1 (second series), active compounds read low
[33] = S. cerevisiae deletion strains, locus YJR066W, strain TOR1, active compounds read low
[34] = S. cerevisiae deletion strains, locus YKL048C, strain ELM1, active compounds read low
[35] = S. cerevisiae deletion strains, locus YKL067W, strain YNK1, active compounds read low
[36] = S. cerevisiae deletion strains, locus YKL101W, strain HSL1, active compounds read low
[37] = S. cerevisiae deletion strains, locus YKL193C, strain SDS22, active compounds read low
[38] = S. cerevisiae deletion strains, locus YKL203C, strain TOR2, active compounds read low
[39] = S. cerevisiae deletion strains, locus YLR113W, strain HOG1, active compounds read low
[40] = S. cerevisiae deletion strains, locus YLR133W, strain CKI1, active compounds read low
[41] = S. cerevisiae deletion strains, locus YLR403W, strain SFP1, active compounds read low
[42] = S. cerevisiae deletion strains, locus YML070W, strain DAK1, active compounds read low
[43] = S. cerevisiae deletion strains, locus YMR205C, strain PFK2 (second series), active compounds read low
[44] = S. cerevisiae deletion strains, locus YNL006W, strain LST8, active compounds read low
[45] = S. cerevisiae deletion strains, locus YNL020C, strain ARK1, active compounds read low
[46] = S. cerevisiae deletion strains, locus YNL161W, strain CBK1, active compounds read low
[47] = S. cerevisiae deletion strains, locus YNL183C, strain NPR1, active compounds read low
[48] = S. cerevisiae deletion strains, locus YNL207W, strain RIO2, active compounds read low
[49] = S. cerevisiae deletion strains, locus YNL222W, strain SSU72, active compounds read low
[50] = S. cerevisiae deletion strains, locus YNL307C, strain MCK1 (second series), active compounds read low
[51] = S. cerevisiae deletion strains, locus YOL136C, strain PFK27, active compounds read low
[52] = S. cerevisiae deletion strains, locus YOR061W, strain CKA2, active compounds read low
[53] = S. cerevisiae deletion strains, locus YOR119C, strain RIO1, active compounds read low
[54] = S. cerevisiae deletion strains, locus YOR231W, strain MKK1, active compounds read low
[55] = S. cerevisiae deletion strains, locus YOR329C, strain SCD5, active compounds read low
[56] = S. cerevisiae deletion strains, locus YPL031C, strain PHO85, active compounds read low
[57] = S. cerevisiae deletion strains, locus YPL153C, strain RAD53, active compounds read low
[58] = S. cerevisiae deletion strains, locus YPL204W, strain HRR25, active compounds read low
[59] = S. cerevisiae deletion strains, locus YPL209C, strain IPL1, active compounds read low
[60] = S. cerevisiae deletion strains, locus YPL256C, strain CLN2, active compounds read low
[61] = S. cerevisiae deletion strains, locus YPR025C, strain CCL1, active compounds read low
[62] = S. cerevisiae deletion strains, locus YPR106W, strain ISR1, active compounds read low
[63] = S. cerevisiae deletion strains, locus YPR111W, strain DBF20, active compounds read low
[64] = S. cerevisiae deletion strains, strain NNK1, active compounds read low
[65] = S. cerevisiae deletion strains, strain TSCII, active compounds read low

Measured: normalized growth

CC(C)(C)S(=O)(=O)/C(C#N)=C/N1CCCCC1
inactive: S. cerevisiae deletion strains, locus YBR229C, strain ROT2, active compounds read low 1.02 | [1] 0.989 | S. cerevisiae deletion strains, locus YDR150W, strain NUM1, active compounds read low 0.995 | S. cerevisiae deletion strains, locus YEL061C, strain CIN8, active compounds read low 1.05 | S. cerevisiae deletion strains, locus YGR078C, strain PAC10, active compounds read low 0.993 | [2] 1.02 | S. cerevisiae deletion strains, locus YHR087W, strain rtc3, active compounds read low 0.992 | S. cerevisiae deletion strains, locus YJL187C, strain SWE1, active compounds read low 0.986 | S. cerevisiae deletion strains, locus YJR043C, strain POL32, active compounds read low 0.983 | S. cerevisiae deletion strains, locus YJR075W, strain HOC1, active compounds read low 1.02 | S. cerevisiae deletion strains, locus YLR039C, strain RIC1, active compounds read low 1.02 | S. cerevisiae deletion strains, locus YLR058C, strain SHM2 (second series), active compounds read low 1.01 | S. cerevisiae deletion strains, locus YLR085C, strain ARP6, active compounds read low 1.04 | S. cerevisiae deletion strains, locus YLR262C, strain YPT6, active compounds read low 1.03 | S. cerevisiae deletion strains, locus YML094W, strain GIM5, active compounds read low 1.02 | S. cerevisiae deletion strains, locus YMR219W, strain ESC1, active compounds read low 1.02 | S. cerevisiae deletion strains, locus YMR263W, strain SAP30, active compounds read low 1 | S. cerevisiae deletion strains, locus YNL128W, strain TEP1, active compounds read low 1 | S. cerevisiae deletion strains, locus YNL153C, strain GIM3, active compounds read low 1 | S. cerevisiae deletion strains, locus YNL298W, strain CLA4 (second series), active compounds read low 1.02 | S. cerevisiae deletion strains, locus YNL322C, strain KRE1, active compounds read low 1.02 | S. cerevisiae deletion strains, locus YNR030W, strain Alg12, active compounds read low 1.02 | S. cerevisiae deletion strains, locus YPL055C, strain LGE1, active compounds read low 0.963 | S. cerevisiae deletion strains, locus YPL241C, strain CIN2, active compounds read low 1.02 | S. cerevisiae deletion strains, locus YPR135W, strain CTF4, active compounds read low 0.988 | S. cerevisiae strains, strain wild type, active compounds read low 1.01

O=c1c2ccccc2[nH]c(=S)n1-c1cccc(C(F)(F)F)c1
active: [4] 0.811 | [5] 0.792 | [6] 0.774 | [8] 0.846 | [9] 0.565 | [12] 0.885 | [14] 0.427 | [16] 0.343 | [18] 0.633 | [22] 0.513 | [2] 0.334 | [28] 0.182 | [31] 0.717 | [38] 0.352 | [41] 0.459 | [53] 0.347 | [56] 0.589 | [57] 0.646 | [60] 0.824
inactive: [3] 0.927 | [7] 0.923 | [1] 0.954 | [10] 0.944 | [11] 0.908 | [13] 0.956 | [15] 0.899 | [17] 0.95 | [19] 0.917 | [20] 0.97 | [21] 0.949 | [23] 0.914 | [24] 0.874 | [25] 0.837 | [26] 0.832 | [27] 0.748 | [29] 0.957 | [30] 0.925 | [32] 0.892 | [33] 0.799 | [34] 0.862 | [35] 0.927 | [36] 0.865 | [37] 0.917 | [39] 0.912 | [40] 0.895 | [42] 0.926 | [43] 0.894 | [44] 0.965 | [45] 0.886 | [46] 0.929 | [47] 0.852 | [48] 0.943 | [49] 0.944 | [50] 0.884 | [51] 0.93 | [52] 0.833 | [54] 0.872 | [55] 0.948 | [58] 0.719 | [59] 0.95 | [61] 0.946 | [62] 0.948 | [63] 0.962 | [64] 0.961 | [65] 0.889

FC(F)(F)c1cccc(-n2c(CSCc3cccc4ccccc34)n[nH]c2=S)c1
inactive: [3] 0.986 | [4] 1 | [5] 0.996 | [6] 1 | [7] 0.986 | [8] 0.993 | S. cerevisiae deletion strains, locus YDL028C, strain MPS1, active compounds read low 0.985 | [1] 0.989 | [9] 0.998 | [10] 0.988 | [11] 0.993 | [12] 1 | S. cerevisiae deletion strains, locus YDR054C, strain cdc34, active compounds read low 0.992 | [13] 0.986 | [14] 0.976 | [15] 0.958 | [16] 0.969 | [17] 0.978 | [18] 0.993 | [19] 1 | [20] 1.01 | [21] 0.994 | [22] 0.991 | [23] 1.08 | [24] 0.952 | [2] 1.12 | [25] 1.1 | [26] 1.09 | [27] 1.01 | S. cerevisiae deletion strains, locus YIL147C, strain SLN1, active compounds read low 0.999 | [28] 1.06 | [29] 0.979 | [30] 0.966 | [31] 0.993 | [32] 0.936 | [33] 1.09 | [34] 1 | [35] 0.989 | [36] 0.986 | [37] 0.99 | [38] 1.06 | [39] 1.07 | [40] 1 | [41] 0.973 | [42] 0.993 | S. cerevisiae deletion strains, locus YMR001C, strain CDC5, active compounds read low 0.992 | [43] 1 | S. cerevisiae deletion strains, locus YMR277W, strain FCP1, active compounds read low 0.976 | [44] 0.984 | [45] 1 | [46] 0.998 | [47] 1.13 | [48] 0.989 | [49] 0.997 | [50] 1 | S. cerevisiae deletion strains, locus YOL078W, strain AVO1, active compounds read low 0.99 | [51] 0.991 | [52] 0.977 | [53] 1.02 | [54] 1.09 | [55] 0.993 | [56] 0.977 | [57] 0.962 | [58] 0.967 | [59] 0.99 | [60] 1.1 | [61] 0.992 | [62] 0.981 | [63] 0.993 | [64] 1.01 | [65] 0.995

Source: PubChem BioAssay AID1159580 (chemical genetic matrix, 2015)
